A short description of assay [1]: Drug repurposing screens with cells derived from glioblastoma tumor samples (AID 1345199). For activity, negative = cell killing: % is set by controls: 0 for no effect and ±100 for the full control effect. Note: nearly all actives have a fitted effect of over 40% in size. Note: potency is the fitted concentration of half-maximal effect. Particulars: GBM patient neurospheres viability, ATP luminescence, 48 h. The procedure, abridged:
(§1)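 Four patient lines of CD133+ GBM neurospheres were screened at several concentrations; hits were retested in those lines plus three slower-growing GBM lines, using 48-hour treatment and ATP-based viability.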

In assay [2] the target is Nuclear receptor subfamily 1 group I member 2 (Rattus norvegicus) (UniProt Q9R1A7). The experiment in a line: qHTS assay for small molecule activators of the rat pregnane X receptor (rPXR) signaling pathway (AID 651751; call rule not given here; note: 0% is about no effect). To be noted: rPXR reporter cells, luciferase (One-Glo), 24 h. (In general: qHTS replaces the single test concentration by a dilution series.)
Nuclear receptor subfamily 1 group I member 2 (Rattus norvegicus), sequence (Q9R1A7 whole entry, looked up): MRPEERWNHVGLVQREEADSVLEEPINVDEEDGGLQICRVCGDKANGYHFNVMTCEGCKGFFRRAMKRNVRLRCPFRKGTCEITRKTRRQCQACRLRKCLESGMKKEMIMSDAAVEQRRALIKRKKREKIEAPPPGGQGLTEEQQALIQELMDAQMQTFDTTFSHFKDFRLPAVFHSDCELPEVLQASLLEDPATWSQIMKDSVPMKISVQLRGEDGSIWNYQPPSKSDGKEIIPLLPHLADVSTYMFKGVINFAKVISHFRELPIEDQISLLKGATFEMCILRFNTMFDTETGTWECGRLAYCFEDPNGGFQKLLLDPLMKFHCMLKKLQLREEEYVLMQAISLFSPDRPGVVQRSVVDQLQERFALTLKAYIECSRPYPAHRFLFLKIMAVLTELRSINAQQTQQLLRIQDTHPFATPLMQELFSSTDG
Another assay has as its system astro (control astrocytes). Kind of assay: Drug repurposing screens with cells derived from glioblastoma tumor samples (AID 1345199). For activity, negative = cell killing: % is set by controls: 0 for no effect and ±100 for the full control effect. Note: nearly all actives have a fitted effect of over 40% in size. Note: potency is the fitted concentration of half-maximal effect. Particulars: viability, ATP luminescence, 48 h; series mostly up to 45.9 µM. The essentials:
as §1

Assay [3] is described as follows: qHTS assay for small molecule activators of the human pregnane X receptor (PXR) signaling pathway (AID 720659; call rule not given here; note: 0% is about no effect). Particulars: DPX-2 HepG2 CYP3A4-luciferase, 24 h; series mostly up to 92.3 µM.
The nature of assay [4]: qHTS assay to identify inhibitors of the type 1 interferon - major histocompatibility complex class I in skeletal muscle: Counter screen cell viability and HiBit confirmation (AID 1347412). Note: nearly all actives have a fitted effect of over 60% in size. Note: potency is the fitted concentration of half-maximal effect. Particulars: iHSKM muscle cells + IFN-b, HiBiT or CellTiter-Glo, 24 h; Potency: HiBiT; Viability, at 45.9 µM (top of the series). The procedure, abridged: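 Luminescence read-out: Nano-Glo HiBiT lytic signal from C-terminally HiBiT-tagged HLA-B in CRISPR-edited human myoblasts, plus CellTiter Glo ATP as viability counter screen. IFN-beta 4.0 ng/ml; 24 hrs treatment at 37 C, 5% CO2.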

Where [5] appears, read: at 45.9 µM (top of the series), tumour line D.
Setting [6] is: at 46.1 µM (top of the series), tumour line C.
Where [7] appears, read: at 45.9 µM (top of the series), tumour line B.

Molecules are shown by their SMILES. “And” between values parts separate entries of the source, which are not always exact repeats. Equal values may be shown once. A number with no mark means an inactive call. Records with an inconclusive call do not appear. The source made the active and inactive calls. Unless noted, calls come from the whole dose curve; as a rule, active = well fitted curve in the direction sought with a large enough effect; inconclusive = small, poorly fitted or top-dose-only effect, or another doubt; inactive = no such curve, though single readings can be large; an effect the other way counts as inactive or inconclusive.

The values that follow come from PubChem BioAssay (NCATS).

As to `CC(C)(C)c1cc(O)ccc1O`, the activity, negative = cell killing in assay [1] (setting [5]) is -24.6%; in assay [1] (setting [6]), 3.11%. Besides, the max response in assay [2] is 3.84% and -2.04% and 0.779%.

As for `CN1CCCC(=C(c2cccs2)c2cccs2)C1`, the activity, negative = cell killing was -10.4% in assay [1] (setting [7]) and -24.1% in assay [1] (setting [5]). Moreover, the Potency result in the assay with astro was “inactive”.

Take `O=C1C=CC(=O)C=C1`: in assay [2], the max response was 0.171%. In assay [3], the call was inactive.

With `OC(c1ccccc1)(c1ccccc1)C1CN2CCC1CC2` (stereo unspecified), the activity, negative = cell killing in assay [1] (setting [7]) was -13.1%. In addition, in assay [1] (tumour line A), the Potency is 12.6 µM (active). The Potency result with astro is “inactive”.

Turning to `[H+].[H+].[Hg+2].[O-]B([O-])[O-].[c-]1ccccc1`, in the assay on astro, the Potency is 2.82 µM (active).

As for `O=C1CN=C(c2ccccc2)c2cc(Cl)ccc2N1CC1CC1`, the Potency entry in the assay on astro was “inactive”.

Take `CC[C@H](C)[C@H]1O[C@]2(C=C[C@@H]1C)C[C@@H]1C[C@@H](C/C=C(\C)[C@@H](O[C@H]3C[C@H](OC)[C@@H](O[C@H]4C[C@H](OC)[C@@H](O)[C@H](C)O4)[C@H](C)O3)[C@@H](C)/C=C/C=C3\CO[C@@H]4[C@H](O)C(C)=C[C@@H](C(=O)O1)[C@]34O)O2`: in assay [3], the outcome was inactive.

For the compound `CNC(=O)Oc1ccccc1C(=O)Nc1ccccc1`, the Potency with astro was 22.4 µM (active).

`CO[C@H]1[C@@H](O)C[C@H](O[C@H]2[C@@H](O)C[C@H](O[C@H]3[C@@H](O)C[C@H](O[C@H]4CC[C@@]5(C)[C@H](CC[C@@H]6[C@@H]5C[C@@H](O)[C@]5(C)[C@@H](C7=CC(=O)OC7)CC[C@]65O)C4)O[C@@H]3C)O[C@@H]2C)O[C@@H]1C`: in the assay with astro, the Potency is 0.282 µM (active).

For `C[C@H]1CC[C@]2(NC1)O[C@H]1C[C@H]3[C@@H]4CC[C@H]5C[C@@H](O[C@@H]6O[C@H](CO)[C@H](O[C@@H]7O[C@H](CO)[C@@H](O)[C@H](O[C@@H]8OC[C@@H](O)[C@H](O)[C@H]8O)[C@H]7O[C@@H]7O[C@H](CO)[C@@H](O)[C@H](O)[C@H]7O)[C@H](O)[C@H]6O)CC[C@]5(C)[C@H]4CC[C@]3(C)[C@H]1[C@@H]2C`, the Potency with astro was 3.16 µM (active).

On to `CC1(C(=O)O)C2CCC(O2)C1(C)C(=O)O` (stereo unspecified), for which, in assay [4], the Potency result is “inactive”.

For `O=[N+]([O-])C(Br)(CO)CO`, in assay [1] (setting [6]), the activity, negative = cell killing is -7.96%. Further, the Potency in assay [1] (tumour line A) was 35.5 µM (active); in the assay on astro, 22.4 µM (active). Also, the outcome in assay [3] was inactive.

In the case of `C[C@@H]([C@H](O)c1ccccc1)N(C)C`, the activity, negative = cell killing in assay [1] (setting [7]) was -6.97%; in assay [1] (setting [5]), -5.32%. For the same compound, the Potency result with astro is “inactive”.

`CCC/C=C/C=C/C(=O)O[C@H]1/C(=C/C(=O)OC)C[C@H]2C[C@H]([C@@H](C)O)OC(=O)C[C@H](O)C[C@@H]3C[C@H](OC(C)=O)C(C)(C)[C@](O)(C[C@@H]4C/C(=C/C(=O)OC)C[C@H](/C=C/C(C)(C)[C@]1(O)O2)O4)O3`: the activity, negative = cell killing in assay [1] (setting [7]) was -7.48%; in assay [1] (setting [5]), -24.1%. In addition, in the assay with astro, the Potency entry is “inactive”.

As for `C[C@]12CC[C@H](O)C[C@H]1CC[C@@H]1[C@@H]2CC[C@]2(C)[C@@H](c3ccc(=O)oc3)C[C@H]3O[C@]132`, the Potency in the assay on astro is 1.58 µM (active).

Turning to `CN1C2CCC1CC(OC(c1ccccc1)c1ccc(Cl)cc1)C2` (stereo unspecified), in the assay on astro, the Potency is 17.8 µM (active).

For `COc1ccc2c(c1OC)C(=O)OC2C1c2cc3c(cc2CCN1C)OCO3` (stereo unspecified), in assay [2], the max response was 3.69%.

`O=C1C=C2C=C[C@@H]3C[C@@]2(O1)[C@H]1CCCCN31`: in the assay on astro, the Potency was 17.8 µM (active).

As for `c1ccc2c(c1)[I+]c1ccccc1-2`, the Potency in assay [4] is 7.01 µM (active).

As for `COC(COC(N)=O)C1=C(N2CC2)C(=O)C(C)=C(N2CC2)C1=O` (stereo unspecified), the Potency in the assay on astro was 2.24 µM (active).

For `O=C(C[C@@H]1NCCC[C@H]1O)Cn1cnc2cc(Br)c(Cl)cc2c1=O`, the Potency result in the assay with astro was “inactive”.

Turning to `O=c1c2ccccc2[se]n1-c1ccccc1`, in the assay with astro, the Potency was 22.4 µM (active).

`NNC(N)=O`: the max response in assay [2] is 4.4%. Also, the compound was called inactive in assay [3].

With `CCN(CC)CCO[C@H]1CC[C@@]2(C)C(=CC[C@@H]3[C@@H]2CC[C@]2(C)C(=O)CC[C@@H]32)C1`, the Potency result in the assay with astro is “inactive”.

On to `C[C@@H]1O[C@@H](O[C@H]2C[C@@H](O)[C@]3(CO)[C@@H]4C(CC[C@]3(O)C2)[C@@]2(O)CC[C@H]([C@@H]3COC(=O)C3)[C@@]2(C)C[C@H]4O)[C@H](O)[C@H](O)[C@H]1O` (stereo partly specified), for which the Potency in assay [4] is 0.557 µM (active).

Regarding `Cc1c2ccncc2c(C)c2c1[nH]c1ccccc12`, the Potency in assay [4] was 15.7 µM (active).

As to `C/C(=C\c1csc(C)n1)[C@@H]1C[C@@H]2O[C@]2(C)CCC[C@H](C)[C@H](O)[C@@H](C)C(=O)C(C)(C)[C@@H](O)CC(=O)O1`, the activity, negative = cell killing in assay [1] (setting [7]) is -25.2%; in assay [1] (setting [5]) it was -19.9%. Also, the Potency result in assay [4] is “inactive”.

As for `CC(C)(C)c1cc(C=C(C#N)C#N)cc(C(C)(C)C)c1O`, the Potency result in assay [4] was “inactive”.

For `CC(=O)O[C@H]1C[C@H](O[C@H]2[C@@H](O)C[C@H](O[C@H]3[C@@H](O)C[C@H](O[C@H]4CC[C@@]5(C)[C@H](CC[C@@H]6[C@@H]5C[C@@H](O)[C@]5(C)[C@@H](C7=CC(=O)OC7)CC[C@]65O)C4)O[C@@H]3C)O[C@@H]2C)O[C@H](C)[C@H]1O[C@@H]1O[C@H](CO)[C@@H](O)[C@H](O)[C@H]1O`, the Potency in the assay on astro is 0.282 µM (active).

Consider `O=C(O)c1cc[c]([Hg][Cl])cc1`, for which the max response in assay [2] is -6.42%. Further, in assay [3], the result was inactive.

In the case of `CC(=O)O[C@H]1C[C@H](O[C@H]2[C@@H](O)C[C@H](O[C@H]3[C@@H](O)C[C@H](OC4CC[C@@]5(C)[C@H](CC[C@@H]6[C@@H]5CC[C@]5(C)[C@@H](C7=CC(=O)OC7)CC[C@]65O)C4)O[C@@H]3C)O[C@@H]2C)O[C@H](C)[C@H]1O[C@@H]1O[C@H](CO)[C@@H](O)[C@H](O)[C@H]1O` (stereo partly specified), the Potency in the assay with astro was 0.251 µM (active).

In the case of `[Cl-].[Cl-].[Hg+2]`, the Potency in the assay with astro was 7.94 µM (active).

On to `CNc1ccc2oc(C[C@H]3O[C@@]4(CC[C@H]3C)O[C@H]([C@H](C)C(=O)c3ccc[nH]3)[C@H](C)C[C@H]4C)nc2c1C(=O)O`, for which the Potency in assay [4] was 2.49 µM (active).

With `Cc1cc(C)cc(C(=O)OC2C[C@H]3CC[C@@H](C2)N3C)c1` (stereo partly specified), the Potency result in the assay on astro is “inactive”.

As to `C[C@H]1CC[C@@H]2[C@@H](C)[C@H]3[C@H](C[C@H]4[C@@H]5CC=C6CC(O[C@@H]7O[C@H](CO)[C@H](O)[C@H](O[C@@H]8O[C@H](CO)[C@@H](O)[C@H](O)[C@H]8O)[C@H]7O[C@H]7O[C@@H](C)[C@H](O)[C@@H](O)[C@H]7O)CC[C@]6(C)[C@H]5CC[C@]34C)N2C1` (stereo partly specified), the activity, negative = cell killing in assay [1] (setting [6]) is -1.25%. The Potency (in assay [1] (tumour line B); in the assay with astro) was 22.4 µM (active) each time. In assay [3], the result was inactive.
